Screening results deposited in PubChem by National Center for Advancing Translational Sciences (NCATS).
MARV entry inh: blocks Marburg virus binding to or entry into cells. Marburg virus pseudotyped entry inhibition, cell reporter. Potency, µM (top dose mostly 37.8 µM), inactives show at the highest dose activity change, negative = inhibition, most hits filed as inhibitors. hit rate 1.8% among 300,000. AID 540276; calls by dose curve; tested in HEK293 cells; note: potency is the fitted concentration of half-maximal effect
FMDV antiviral: blocks foot and mouth disease virus. FMDV antiviral cell-based qHTS. Potency, µM (titrated, usually from 57.9 µM), for inactives: at the top dose activity change, negative = inhibition, usual class: inhibitors. hit rate 1.2% among 410,000. AID 1159524; calls by dose curve; tested in HEK293T cells; note: read-out not given here; potency is the fitted concentration of half-maximal effect; nearly all actives have a fitted effect of over 45% in size
Lassa entry inh: blocks Lassa virus binding to or entry into cells; AID 540256; Lassa virus pseudotype entry inhibition, cell reporter; hit rate 1.2% among 300,000; Potency, µM (titrated, usually from 37.9 µM), without a hit: at the top dose activity change, negative = inhibition, usual class: inhibitors; calls by dose curve; tested in HEK293 cells; note: potency is the fitted concentration of half-maximal effect; nearly all actives have a fitted effect of over 50% in size
VACV mCherry inh: vaccinia inhibition (mCherry reporter). hit rate 0.63% among 310,000. Potency, µM (series often up to 36.5 µM), for the others: top-dose activity change, negative = inhibition, most hits filed as inhibitors. Vaccinia virus mCherry reporter infection, fluorescence; calls by dose curve; tested in A549 cells; note: potency is the fitted concentration of half-maximal effect; nearly all actives have a fitted effect of over 35% in size
HCMV inh: human cytomegalovirus inhibition. HFF cells, HCMV-luciferase reporter, 72 h; active compounds read low. activity change, negative = inhibition, % at 57.5 µM. hit rate 4.5% among 410,000; in the data active = activity change below about -60%; inconclusive = no clear call, values can overlap the other calls; inactive = above about -39%
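Cell-based, HFFs, 1000 cells/well, 16 h 37C; cpds in DMSO + HCMV-luc, MOI 1 PFU/cell; 72 h 37C; OneGlo luminescence after 5 min RT; norm. to buffer vs Salinomycin 10uM.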
VACV Venus inh: vaccinia inhibition (Venus reporter). AID 720580. Vaccinia virus Venus reporter expression, fluorescence. hit rate 0.46% among 330,000. Potency, µM (highest dose often 36.5 µM), for inactives: top-dose activity change, negative = inhibition, usual class: inhibitors; calls by dose curve; tested in A549 cells; note: potency is the fitted concentration of half-maximal effect; nearly all actives have a fitted effect of over 30% in size
Starred values were filed as active, the others as inactive; i = inactive; ? = inconclusive; · = no result given; [ ] = dose if it differs, or a comment. The list is not random: actives were taken first. Their share in the collection is about 6.5%. % is set by controls: 0 for no effect and ±100 for the full control effect.

SMILES	MARV entry inh	FMDV antiviral	Lassa entry inh	VACV mCherry inh	HCMV inh	VACV Venus inh
CC(CCc1ccccc1)NC(=S)NC1CCCCC1 (centres undefined)	4%[46.1 µM]	4%	2%	-7%	-39	-10%
O=C(Nc1ccc(C(F)(F)F)cc1)C1CCCN1S(=O)(=O)c1cccc2cccnc12 (centres undefined)	?	-28%	?	·	-75*	·
C#CCCCON=C1C[C@@H](O)[C@H](O)[C@H]2[C@@H]3C(=O)N(C[C@@H]4CCCO4)C(=O)[C@@H]3CC[C@H]12	4%[14.2 µM]	·	-11%[14.3 µM]	·	·	·
CCN(CC)c1nc2c(S(=O)(=O)c3cccc(Cl)c3)nnn2c2ccsc12	·	-18%	-20%[46.1 µM]	?	-61*	-24%
O=C(CCS(=O)(=O)c1nc(-c2ccc3c(c2)OCO3)cc(C(F)(F)F)n1)Nc1ccccc1F	-27%[46.1 µM]	?	?	-4%	2	-20%
COC(=O)CCC(=O)NN1C(=O)c2ccccc2C1=O	·	-24%	·	·	-68*	·
Cc1cnc2ccccc2c1/C=C/c1ccc(N(C)C)cc1	·	·	·	-26%	·	-19%
CO[C@H]1[C@H](NC(=O)c2ccco2)c2ccccc2C12CCN(Cc1cc(Cl)ccc1O)CC2	·	-21%	·	?	·	-24%
Cc1ccc(NC(=O)N2CCCN(Cc3ccc(F)cc3)C2)cc1C	6.3µM*	-22%	-17%	·	17	-23%
O=C(Nc1ccc(Cl)c(Cl)c1)Nc1cc(S(=O)(=O)N2CCOCC2)ccc1N1CCCC1	?	-16%	?	?	-68*	?
Cc1ccnc(N/C=C(\C#N)c2nc(-c3cccc(Br)c3)cs2)c1	?	-10%	?	-11%	-80*	-5%
CCOc1cccc(C(=O)Nc2ccc(S(=O)(=O)Nc3cc(C)on3)cc2)c1	0%[46.1 µM]	4%	3%	2%	32	3%
Oc1ccc(CN2CCCCC2)c2cccnc12	?	·	-65%	-34%	-68*	?
CN(C)c1ccc(CNC(=O)c2cc3cc(S(=O)(=O)N4CCCCC4)ccc3n2C)cc1	·	-16%	10µM*	-19%	-22	-14%
CCOC(=O)c1sc(NC(=O)CSc2n[nH]c(CC(C)C)n2)nc1C	-2%	-6%	?	-18%	-62*	-17%
Cc1ccc(N(CC(=O)NCC2CCCO2)S(=O)(=O)c2ccccc2)c(C)c1 (centres undefined)	?	5%	?	-18%	?	-25%
Cc1ccc2c(c1)c(Sc1ccccc1)c(CC(=O)O)n2C	9%	-5%	6%	-13%	-15	-4%
CCN1CCN(Cc2ccc(NC(=O)c3ccc(C)c(NC(=O)C(=O)c4c[nH]c5ccccc45)c3)cc2C(F)(F)F)CC1	·	?	·	11µM*	-101*	10µM*
Cc1ccc(Cl)cc1NC(=O)CCC(=O)NCc1ccco1	14%	-4%	-7%	i	-9	-6%
CC(C)c1ccc(NC(=O)Nc2nc(C(N)c3ccccc3Cl)cs2)cc1 (centres undefined)	·	?	·	-1%	-70*	-24%
CN(C)CCNc1nc2sc3c(c2c(=O)n1-c1ccc(F)cc1)CCCCC3	?	-13%	?	-11%	45	-18%
OCCNc1ncnc2c1ncn2[C@H]1CN(Cc2ccc(-c3ccccc3)cc2)C[C@@H](CO)O1	·	?	·	6%	·	-11%
COc1ccc(/C=C/C(=O)Nc2cccc(S(=O)(=O)N3CCOCC3)c2)cc1OC	?	?	?	-6%	4	-23%
COc1ccc2c(c1)[nH]c1c(N3CCSCC3)ncnc12	?	25µM*	?	?	?	-25%
COc1ccc(Oc2cc(NC(=O)c3nn(C)cc3[N+](=O)[O-])cc([N+](=O)[O-])c2)cc1	-51%	?	?	?	-110*	?
SMILES	MARV entry inh	FMDV antiviral	Lassa entry inh	VACV mCherry inh	HCMV inh	VACV Venus inh
COc1cc(=O)n2c(c1C(=O)N(C)Cc1nonc1C)CCN(Cc1ccsc1)CC2	·	4%	·	-17%	·	5%
Cc1ccc(C)c(-c2[nH]ncc2CN2CCCC(CO)(Cc3ccccc3C)C2)c1 (centres undefined)	25µM*	-25%	·	-18%	-8	1%
O=C1CCCCC1Nc1ccc2ccccc2c1 (centres undefined)	3.5µM*	26%	?	?	-32	-17%
Fc1ccc(-c2nc(-c3c[nH]c4ccccc34)cs2)cc1	·	·	·	i	·	-13%
Cc1ccc(C)n1C1C(=O)N(Cc2ccc(C(F)(F)F)cc2)c2ccc(Cl)cc21 (centres undefined)	·	·	·	·	-4	·
Cc1ccc(SCCC(=O)NCCSCc2ccco2)cc1	-25%[46.1 µM]	-5%	14%[46.1 µM]	-11%	-100*	-16%
COc1cc(=O)n2c(c1C(=O)NCc1ccco1)CCN(Cc1cccc(Cl)c1)CC2	·	-15%	·	-11%	·	-4%
CCCCCOc1ccc(Br)cc1CSC(=N)N	·	16µM*	·	?	-98*	11µM*
COc1ccc(OC)c(/C=C/c2c([N+](=O)[O-])c(=O)n(C)c(=O)n2C)c1	-29%[46.1 µM]	-23%	·	-25%	-5	-19%
COc1cc2c(cc1OC)CN(C(=O)CSC1=NCCS1)CC2	·	?	·	-15%	-69*	-25%
O=C(CCCn1c(=O)[nH]c2cc(Cl)ccc2c1=O)NCCCN1CCN(c2ccc(F)cc2)CC1	·	?	·	·	-62*	·
CN1C2CCC1CC(OC(c1ccccc1)c1ccc(Cl)cc1)C2 (centres undefined)	3.2µM*	·	·	·	?	·
O=CC(=Cc1ccccc1)c1ccccc1	·	-18%	·	i	-13	-13%
CCOC(=O)c1sc(NC(=O)CSc2n[nH]c(C)n2)nc1C	?	2%	?	-21%	?	-11%
CCCNC(=O)c1cn(CC)c2cc(N3CCN(C(=O)c4ccco4)CC3)c(F)cc2c1=O	·	0%	·	·	-36	·
COc1ccc2c(c1)C(=O)CC2	·	·	·	-9%	·	-4%
CCCCc1c(-c2cccc(OC)c2)ncn1CCc1ccccc1OC	·	25µM*	·	-9%	?	?
O=C(Nc1ccc(Cl)c(C(F)(F)F)c1)C1CCCN(S(=O)(=O)c2cccc3cccnc23)C1 (centres undefined)	·	?	5.6µM*	-29%	0	?
c1ccc2c(c1)CCN(c1ncnc3c1[nH]c1ccccc13)C2	?	11µM*	?	·	-66*	·
O=C(C[n+]1cc(Br)cc2ccccc21)c1ccc(Br)cc1	?	0%	3%[46.1 µM]	-8%	141	1%
CC(=O)c1c(C)[nH]c(-c2ccccc2)nc1=S	15%[46.1 µM]	17%	12%	i[7.34 µM]	35	4%[7.34 µM]
Nc1nccc(-c2cc(-c3ccc(Cl)cc3Cl)no2)n1	14µM*	23%	?	-19%	18	-25%
Cc1ccccc1NC(=O)c1ccc(F)c(S(=O)(=O)N(C)C2CCCCC2)c1	·	?	?	-17%	-94*	-23%
O=C(/C=C/c1ccc(OC(F)F)cc1)Nc1cccc(S(=O)(=O)N2CCOCC2)c1	?	?	?	-18%	-75*	?
COc1ccc(F)c(CN2CCC(n3nccc3NC(=O)CCCc3ccccc3)CC2)c1	-14%	-22%	?	0%	40	-12%
O=C(CC1Oc2ccccc2NC1=O)NCc1ccccc1 (centres undefined)	·	-26%	·	i	-16	-2%
